Results as given in PubChem BioAssay (NCATS).
Several values for one entry are separate records, joined by “and”; a condition that tells them apart may be missing. Identical values can stand only once. Unmarked numbers belong to inactive results. Results filed as inconclusive are left out. Where a call stands in place of a potency, no number is given. Activity calls are given as the source filed them. Unless noted, calls come from the whole dose curve; as a rule, active = well fitted curve in the direction sought with a large enough effect; inconclusive = small, poorly fitted or top-dose-only effect, or another doubt; inactive = no such curve, though single readings can be large; an effect the other way counts as inactive or inconclusive.

Assays:
[1] = Cell Viability - N2a (AID 540); details: N2a mouse neuroblastoma cell viability; activity change, negative = cytotoxicity: at 92.2 µM (top of the series); note: nearly all actives have a fitted effect of over 45% in size
Outline: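 CellTiter-Glo ATP luminescence, read 20 min after reagent at room temperature, reported viability following 40 h compound treatment at 37 °C. N2a mouse neuroblastoma cells seeded 1500/well; Hill equation gave AC50.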

[2] = Cell Viability - Renal Proximal Tubule (AID 545); details: renal proximal tubule cells viability, primary cells of rat origin; at 91.7 µM (top of the series);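 note: cells exposed to compound for 40 hours; nearly all actives have a fitted effect of over 40% in size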
Outline: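 Viability taken as intracellular ATP (CellTiter-Glo luminescence) after 40 hr, 37 °C compound treatment of primary proximal tubule cells from rat kidney, 1000 cells/well; Hill-equation fits of qHTS concentration-response data gave AC50.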

[3] = MultiTox-Fluor Cytotoxicity Assay - LYMP1-001 - Dead Cells (AID 946)
Outline: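 Seed 2500 LYMP1-001 cells/well, incubate 5 hr at 37 C; add compound, 16 hr at 37 C; add MultiTox-Fluor reagent, 60 min RT; read dead-cell fluorescence Ex/Em=485/520. Normalize to DMSO and 15 uM tetraoctylammonium bromide.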

[4] = Cell Viability - LYMP1-002 - Assay at 16 hr (AID 948); note: potency is the fitted concentration of half-maximal effect
Outline: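 ATP luminescence (CellTiter-Glo) was measured after 16 hr compound exposure at 37 C of 2500 lymphoblastoid LYMP1-002 cells per well. Concentration-response curves were fitted with the Hill equation to give AC50.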

[5] = MultiTox-Fluor Cytotoxicity Assay - LYMP1-002 - Live Cells (AID 955);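 note: cells exposed to compound for 16 hours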
Outline: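 After 16 h compound exposure at 37 C, live LYMP1-002 lymphoblastoid cells (2500/well) were quantified by cleavage of cell-permeant GF-AFC substrate, read at 405/510 nm after 60 min. Concentration-response fitted with Hill equation for AC50.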

[6] = MultiTox-Fluor Cytotoxicity Assay - LYMP1-003 - Dead Cells (AID 961); note: nearly all actives have a fitted effect of over 70% in size
Outline: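 LYMP1-003 lymphoblastoid, 2500 cells/well, 5 hr settle then 16 hr cpd at 37 C; MultiTox-Fluor reagent 60 min RT; Ex/Em 485/520 dead-cell signal; norm. DMSO = 0%, 15 uM tetraoctylammonium bromide = 100%; Hill AC50.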

[7] = Cell Viability - LYMP2-003 (AID 965);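 note: cells exposed to compounds for 24 h before reading; nearly all actives have a fitted effect of over 50% in size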; note: potency is the fitted concentration of half-maximal effect
Outline: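 CellTiter-Glo luminescence quantified ATP loss after 24 h compound treatment of LYMP2-003 lymphoblastoid cells at 37 C. Titration series were fitted with the standard Hill equation to give AC50.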

[8] = Cell Viability - LYMP2-004 (AID 966); note: nearly all actives have a fitted effect of over 65% in size; note: potency is the fitted concentration of half-maximal effect
Outline: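 AC50 values come from Hill modelling of concentration-dependent loss of intracellular ATP, measured by CellTiter-Glo luminescence. Human LYMP2-004 lymphoblastoid cells (2500/well) were exposed to compound for 24 h at 37 C.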

[9] = Cell Viability - LYMP2-009 (AID 968); note: nearly all actives have a fitted effect of over 55% in size; note: potency is the fitted concentration of half-maximal effect
[10] = Cell Viability - LYMP2-019 (AID 973); note: nearly all actives have a fitted effect of over 55% in size; note: potency is the fitted concentration of half-maximal effect
Outline: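 AC50 values come from Hill-equation fits of luminescent intracellular ATP (CellTiter-Glo, 30 min, room temperature) following 24 h compound exposure at 37 C. Cells: LYMP2-019 lymphoblastoid line, 2500 per well, in complete culture medium.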

[11] = Cell Viability - LYMP2-021 (AID 974); note: nearly all actives have a fitted effect of over 55% in size; note: potency is the fitted concentration of half-maximal effect
Outline: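 AC50 values come from Hill-equation fits to CellTiter-Glo luminescence (ATP content), read after 24 hour compound exposure at 37 C of 2500 LYMP2-021 lymphoblastoid cells/well; tetraoctylammonium bromide as positive control.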

[12] = Cell Viability - LYMP2-023 (AID 975); note: nearly all actives have a fitted effect of over 55% in size; note: potency is the fitted concentration of half-maximal effect;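 for activity change, negative = cytotoxicity: cellular ATP measured by luciferase luminescence as viability proxy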
Outline: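 Intracellular ATP, read by CellTiter-Glo luminescence, reports viability after 24 hr compound exposure at 37 C. 2500 lymphoblastoid cells/well (LYMP2-023) seeded 5 hr beforehand; Hill fits give AC50; positive control tetraoctylammonium bromide.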

[13] = Cell Viability - LYMP2-002 (AID 977)
Outline: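 Human lymphoblastoid cells, 2500/well, complete medium; 5 h 37 C settle; compound 24 h 37 C; CellTiter-Glo, 30 min RT; luminescence. Decrease in ATP = cytotoxicity; AC50 via Hill equation.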

[14] = Cell Viability - LYMP2-006 (AID 978); note: nearly all actives have a fitted effect of over 60% in size
Outline: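 Potency values are Hill-fit AC50s for decreases in intracellular ATP (CellTiter-Glo luminescence). LYMP2-006 lymphoblastoid cells, 2500 per well, were exposed to compound in complete culture medium for 24 hr at 37 C.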

[15] = Cell Viability - LYMP2-008 (AID 980); note: nearly all actives have a fitted effect of over 60% in size; note: potency is the fitted concentration of half-maximal effect
Outline: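 Cytotoxicity determined from ATP-dependent luciferase luminescence (CellTiter-Glo) following 24 h compound exposure of human lymphoblastoid LYMP2-008 cells at 37 C. Concentration-response data fitted to the Hill equation to give AC50.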

[16] = Cell Viability - LYMP2-014 (AID 983); note: nearly all actives have a fitted effect of over 50% in size; note: potency is the fitted concentration of half-maximal effect
Outline: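 Intracellular ATP loss, read by luciferase luminescence, measures acute cytotoxicity after 24 h compound exposure of lymphoblastoid LYMP2-014 cells (2500/well, 37 C). Concentration-response data fitted to the Hill equation for AC50.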

[17] = Cell Viability - LYMP2-016 (AID 984); note: nearly all actives have a fitted effect of over 55% in size
Outline: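 Cytotoxicity was scored by luminescent ATP content (CellTiter-Glo) after 24 h compound exposure at 37 C of a human lymphoblastoid line at 2500 cells/well. Concentration-response data were fitted to the Hill equation for AC50.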

[18] = Cell Viability - LYMP2-026 (AID 989); note: nearly all actives have a fitted effect of over 50% in size; note: potency is the fitted concentration of half-maximal effect
Outline: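 Cytotoxicity read as ATP-dependent luminescence (CellTiter-Glo, 30 min room temperature) after 24 h compound treatment at 37 C. LYMP2-026 lymphoblastoid line seeded at 2500 cells/well; AC50 derived by standard Hill equation.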

[19] = Cell Viability - LYMP1-002 - Assay at 24 hr (AID 993); note: potency is the fitted concentration of half-maximal effect
Outline: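 qHTS cytotoxicity at 24 h: CellTiter-Glo ATP luminescence in lymphoblastoid line LYMP1-002 incubated with compound at 37 °C. Concentration-response modeled with the Hill equation for AC50; tetraoctylammonium bromide served as positive control.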

[20] = qHTS assay for small molecule agonists of the antioxidant response element (ARE) signaling pathway measured by Nrf2-dependant transcriptional activity (AID 720636; active = well fitted curve in the direction sought with a large enough effect in the repeat runs; an effect the other way counts as inactive or inconclusive;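 note: HepG2 cells with an ARE-driven luciferase reporter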)
Outline: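 First, ARE-luc HepG2 cells attached for 6 hr at 37 C in 1% dialyzed FBS medium. Next, compound or DMSO was added and incubated 16 hr. Finally, ONE-Glo reagent was added and luminescence measured after 30 min.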

SMILES | activity change, negative = cytotoxicity [1] | activity change, negative = cytotoxicity [2] | Potency [3] | Potency [4] | Potency [5] | Potency [6] | Potency [7] | Potency [8] | Potency [9] | Potency [10] | Potency [11] | Potency [12] | Potency [13] | Potency [14] | Potency [15] | Potency [16] | Potency [17] | Potency [18] | Potency [19] | Potency [20]
c1ccc2c(c1)[nH]c1ccccc12 | -16.4% | -10.3% | inactive | inactive | inactive | inactive | inactive | inactive | inactive | inactive | inactive | inactive | inactive | inactive | inactive | inactive | inactive | inactive | inactive | 
Cc1ccc(N)c([N+](=O)[O-])c1 | 2.46% | 4.17% | inactive | inactive | inactive | inactive | inactive | inactive | inactive | inactive | inactive | inactive | inactive | inactive | inactive | inactive | inactive | inactive | inactive | inactive
CCO | -0.0856% | -3.41% | inactive | inactive | inactive | inactive | inactive | inactive | inactive | inactive | inactive | inactive | inactive | inactive | inactive | inactive | inactive | inactive | inactive | inactive
NC1=NC(S)C2N=CN=C2N1 (stereo not drawn) |  |  |  | 12.6 µM (active) |  |  | 6.31 µM (active) | 7.94 µM (active) | 15.8 µM (active) | 10 µM (active) | 15.8 µM (active) | 10 µM (active) |  |  | 3.16 µM (active) | 15.8 µM (active) |  | 12.6 µM (active) | 10 µM (active) | inactive
OCCNCCO | 6.19% | -1.22% | inactive | inactive | inactive | inactive | inactive | inactive | inactive | inactive | inactive | inactive | inactive | inactive | inactive | inactive | inactive | inactive | inactive | inactive
c1ccccc1 | -0.296% and -3.09% | 3.93% and -11% | inactive | inactive | inactive | inactive | inactive | inactive | inactive | inactive | inactive | inactive | inactive | inactive | inactive | inactive | inactive | inactive | inactive | inactive
CCC(O)OC(O)CC (stereo not drawn) | 5.7% and 11.3% | -7.55% and -1.85% | inactive | inactive | inactive | inactive | inactive | inactive | inactive | inactive | inactive | inactive | inactive | inactive | inactive | inactive | inactive | inactive | inactive | inactive
Nc1ccc(S(=O)(=O)O)cc1 | -1.94% | -9.81% | inactive | inactive | inactive | inactive | inactive | inactive | inactive | inactive | inactive | inactive | inactive | inactive | inactive | inactive | inactive | inactive | inactive | inactive
Clc1cc(Cl)c(Cl)cc1Cl | 2.22% | -8.1% | inactive | inactive | inactive | inactive | inactive | inactive | inactive | inactive | inactive | inactive | inactive | inactive | inactive | inactive | inactive | inactive | inactive | inactive
CC1(C)CC(N=C=O)CC(C)(CN=C=O)C1 (stereo not drawn) | 6.51% | 13.5% | inactive | inactive | inactive | inactive | inactive | inactive | inactive | inactive | inactive | inactive | inactive | inactive | inactive | inactive | inactive | inactive | inactive | inactive
CC(=O)OC/C=C(\C)CCC=C(C)C | -0.528% | 3.05% | inactive | inactive | inactive | inactive | inactive | inactive | inactive | inactive | inactive | inactive | inactive | inactive | inactive | inactive | inactive | inactive | inactive | inactive
CN(C)C=O | -9.63% and 3.24% | -1.87% and 6.39% | inactive | inactive | inactive | inactive | inactive | inactive | inactive | inactive | inactive | inactive | inactive | inactive | inactive | inactive | inactive | inactive | inactive | inactive
C=Cc1ccccc1Cl | 1.46% | -4.37% | inactive | inactive | inactive | inactive | inactive | inactive | inactive | inactive | inactive | inactive | inactive | inactive | inactive | inactive | inactive | inactive | inactive | inactive
O=[N+]([O-])c1cccc(Cl)c1Cl | -3.99% | -2.04% | inactive | inactive | inactive | inactive | inactive | inactive | inactive | inactive | inactive | inactive | inactive | inactive | inactive | inactive | inactive | inactive | inactive | inactive
Nc1ccc(Cl)cc1Cl | 7.32% | -0.932% | inactive | inactive | inactive | inactive | inactive | inactive | inactive | inactive | inactive | inactive | inactive | inactive | inactive | inactive | inactive | inactive | inactive | inactive
C=CCOC(=O)c1ccccc1C(=O)OCC=C | -8.09% | -7.06% | inactive | inactive | inactive | inactive | inactive | inactive | inactive | inactive | inactive | inactive | inactive | inactive | inactive | inactive | inactive | inactive | inactive | inactive
COCC(=O)O | 3.33% | -6.52% | inactive | inactive | inactive | inactive | inactive | inactive | inactive | inactive | inactive | inactive | inactive | inactive | inactive | inactive | inactive | inactive | inactive | inactive
Cc1ccc([N+](=O)[O-])cc1N | -2.12% | -8.34% | inactive | inactive | inactive | inactive | inactive | inactive | inactive | inactive | inactive | inactive | inactive | inactive | inactive | inactive | inactive | inactive | inactive | inactive
O=C(O)c1ccc(O)cc1O | 7.6% and 11% | -3.65% and 5.93% | inactive | inactive | inactive | inactive | inactive | inactive | inactive | inactive | inactive | inactive | inactive | inactive | inactive | inactive | inactive | inactive | inactive | inactive
ClCCCl | 3.03% | -0.883% | inactive | inactive | inactive | inactive | inactive | inactive | inactive | inactive | inactive | inactive | inactive | inactive | inactive | inactive | inactive | inactive | inactive | inactive
O=NO | -19.4% and -4.96% | -3.27% and -5.21% | inactive | inactive | inactive | inactive | inactive | inactive | inactive | inactive | inactive | inactive | inactive | inactive | inactive | inactive | inactive | inactive | inactive | inactive
S=C1NC=NC2N=CNC12 (stereo not drawn) |  |  | inactive |  | inactive | inactive |  |  |  |  |  |  | inactive | inactive |  |  | inactive |  |  | inactive
